Assay results as given in PubChem BioAssay (NCI).
About 79,000 compounds went through this panel and 15% of them were active in at least one assay; those are over-represented in the sample as a whole. Values without a mark were called inactive. Calls of active or inactive are those of the source. Cut-off read from the data, not from the text of the source: active = growth inhibition above about 70%; inactive = the rest.

Tests used:
[1] = NCI Yeast Anticancer Drug Screen. Data for the rad50 strain (AID 155);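 note: 0% = growth of vehicle-only cultures of the same strain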; details: S. cerevisiae rad50 strain growth inhibition; at 50.0 µM; hits give high values
How it was run: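 Vehicle-treated cultures provide the reference for the growth inhibition reported for compound-exposed, repair-deficient yeast.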

[2] = NCI Yeast Anticancer Drug Screen. Data for the mec2-1 strain (AID 157); details: S. cerevisiae mec2-1 strain, at 50.0 µM, hits give high values
How it was run: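 Compounds were applied to mec2-1 yeast cells. Their growth was then compared with that of vehicle-treated cultures to give growth inhibition.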

[3] = NCI Yeast Anticancer Drug Screen. Data for the sgs1 mgt1 strain (AID 161);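 note: 0% = growth of cultures given vehicle only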; details: S. cerevisiae sgs1 mgt1 strain, at 50.0 µM, hits give high values
How it was run: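 Yeast cells carrying a defined DNA-repair defect were exposed to test compounds. Growth inhibition was measured relative to vehicle-treated controls.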

[4] = NCI Yeast Anticancer Drug Screen. Data for the cln2 rad14 strain (AID 165);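 note: 0% = growth equal to vehicle treated cultures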; details: S. cerevisiae cln2 rad14 strain, at 50.0 µM, hits give high values
How it was run: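 Strain: cln2 rad14 yeast, altered in cell cycle control and DNA damage repair. Read-out: growth inhibition vs vehicle.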

[5] = NCI Yeast Anticancer Drug Screen. Data for the bub3 strain (AID 167); details: S. cerevisiae bub3 mutant strain, at 50.0 µM, hits give high values
How it was run: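 Mutant yeast screening strain plus compound; vehicle-treated cultures serve as the 0% inhibition reference.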

[6] = NCI Yeast Anticancer Drug Screen. Data for the mlh1 rad18 strain (AID 175); details: S. cerevisiae mlh1 rad18 strain growth inhibition; at 50.0 µM; hits give high values
How it was run: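 A repair-deficient yeast strain is exposed to test compound, and growth is scored relative to vehicle-treated controls.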

Compound	growth inhibition [1]	growth inhibition [2] [%]	growth inhibition [3]	growth inhibition [4] [%]	growth inhibition [5] [%]	growth inhibition [6] [%]
COc1ccc(/C(Cl)=C(\C=N/O)c2ccc(OC)c(OC)c2)cc1OC	-8.45%	11.9	-0.7%	2.05	8.15	-7.45
COC1CCC(OC)(C(=O)NN)O1 (configuration not stated)	-22.9%	-53.1	-9.45%	4.3	-57.2	-0.6
COc1ccc(S(=O)(=O)N(C)c2ccccc2)cc1	2.9%	-56.8	-20.6%	13.3	19.1	3.5
CC(C)CC(N)C(=O)NC(Cc1cc2ccccc2[nH]1)C(=O)O (configuration not stated)	2.4%	-6.25	7.3%	-17.9	5.2	-0.4
Cc1ncc(C(=O)O)c(CO)c1N	7.45%	-15.9	-14.8%	13.3	-18.4	4.8
NNC(=O)C(=O)O	14.4%	-2.95	20.2%	-15	15.3	14.8
Oc1ccc(O)c(CCCc2cc(O)ccc2O)c1	13.3%	7.8	-2.25%	0.5	6.95	49.5
O=C(Nc1ccccc1)OC1OC(COC(=O)c2ccccc2)C(OC(=O)c2ccccc2)C1OS(=O)(=O)c1ccc([N+](=O)[O-])cc1 (configuration not stated)	-18.1%	0.15	-18.2%	-25.6	-13.1	-15.8
CCCCCCCCCCCCCCCC(=O)NCNC(=O)CCCCCCCCCCCCCCC	-2.15%	-9.75	-20.4%	-6.55	2.65	-14.2
Cc1ccc([N+](=O)[O-])cc1NC(=O)NCCCl	-11.1%	4.55	5.5%	-1	-11.1	-9.05
Cc1ccc(S(=O)(=O)/C=C/c2ccccc2)cc1	8.15%	6.2	1.8%	-10.3	-2.45	-10.2
c1ccc(OC23CC4CC(CC(C4)C2)C3)cc1	-9.45%	-5	-5.2%	42.8	-18.8	-21.6
CC(=O)[C@@H](C)C(=O)N1C(=O)OC[C@@]12[C@@H]1CC[C@@H](C1)C2(C)C	-13.8%	-31.4	-25.9%	-26.4	10.8	-32
COC1CC(NC(C)=O)C(O)C(C)O1 (configuration not stated)	-10.2%	-12.4	-10.6%	-40	5.65	1.5
CSC1(C)C(=O)Nc2ccccc21 (configuration not stated)	-4.15%	-9.65	-0.35%	-20.8	-36.3	3.6
COc1ccccc1NC(=O)CC(=O)n1nc(-c2ccccc2)c(N=Nc2ccccc2[N+](=O)[O-])c1-c1ccccc1	-0.4%	-15.5	27.9%	0.5	25.3	15.5
COc1cc(C2C3=C(COC3=O)Oc3cc4c(cc32)OCO4)cc(OC)c1OC (configuration not stated)	-3.15%	24.1	-8.35%	14.2	-12.2	3.5
O=C(Nc1cccc(C(=O)NCCCO)c1)/C(=C/c1ccccc1)NC(=O)c1ccccc1	0%	-1.85	1.45%	9.35	-2.4	4.35
CCCCCCCCN(CCCCCCCC)CC(O)c1ccc2cc(Br)c3ccccc3c2c1 (configuration not stated)	25.9%	26.2	46.5%	47.1	24	49.4
Cc1c(-c2ccccc2)noc1-n1nnc2ccccc2c1=O	-7.45%	29.6	11.4%	-42.8	48.4	9.05
C=C(Br)CNC(=O)Nc1ccc(Cl)c(Cl)c1	-0.3%	16.1	21.4%	5.7	22.6	-86.2

Compound	growth inhibition [1]	growth inhibition [2] [%]	growth inhibition [3]	growth inhibition [4] [%]	growth inhibition [5] [%]	growth inhibition [6] [%]
Nc1c(Cl)cccc1C(=O)c1ccccc1C(=O)O	-9.8%	4.8	5.4%	-14.8	1	-3.15
CC1CCC2(OC1)OC1CC3C4CCC5CC(O)CCC5(C)C4C(=O)C(O)C3(C)C1C2C (configuration not stated)	39.5%	17.9	49%	16.7	14.5	41
Nc1ccc(S(=O)(=O)OCCOc2ccccc2)cc1	-2.85%	7.6	2.6%	-4.2	18.7	-7.3
CC(=O)CC(=O)Nc1cccc(C)n1	-0.4%	-9.95	-14.3%	3.8	6.25	7.25
CC#CC#C/C=C1/C=CC2(CC=CO2)O1 (configuration not stated)	1.55%	7.95	9.85%	12.3	25.3	29.6
CNc1ccc(OC)cc1	-4.9%	-0.9	-13.4%	-1	7.35	3.25
COC1Cc2c(C)c(OC(C)=O)c3cccnc3c2O1 (configuration not stated)	18.6%	-17.4	10.8%	18.6	4.25	5.65
COc1cc(C(C#N)NNc2nc(C)cc(=O)[nH]2)cc(OC)c1OC (configuration not stated)	-25.6%	-2.75	-31.1%	-5.35	-23.9	-12.9
O=C1CCCC1C(=O)c1ccccc1.O=C1CCCC1C(=O)c1ccccc1.[Cu] (configuration not stated)	70.9% (active)	22.1	88.5% (active)	23.7	-2	52.9
C=CC(C)c1cccc(C=O)c1O (configuration not stated)	0.3%	-7.3	-0.3%	-32	17.8	15.2
CCNC(=O)c1ccccc1C(=O)c1ccccc1	-4.55%	1.2	6.55%	12.8	-0.75	11.5
c1cc2cc(C3=NCCN3)[nH]c2cc1C1=NCCN1	12.8%	35.4	29.1%	43.5	18.6	26.2
CC1(C)OCC(C(OC(=O)c2ccc([N+](=O)[O-])cc2)C(OC(=O)c2ccc([N+](=O)[O-])cc2)C2COC(C)(C)O2)O1 (configuration not stated)	24.6%	4.25	-5.3%	41.2	2.9	20.4
COc1cccc2c1c1ccc3c(c1n2C)C(=O)C=CC3=O	23.6%	22.6	21.9%	11.2	4.85	20.6
COc1cc(NC(=O)CC(C)=O)cc(OC)c1	-4%	-5	-10%	3.2	-18.4	-2.5
CCOc1ccc(C2=NNC(=O)CC2)cc1	26%	-8.55	-9.15%	14.3	13.9	17.6
CCOC(=O)/C=C/C(=O)O.[Cu+2]	5.2%	-14.3	-4%	-13.7	-17.2	11.9
NC(=S)N/N=C1\C(=O)N(CCc2ccccc2)C(=O)C1C(=O)NCCc1ccccc1 (configuration not stated)	-16.4%	-27.7	-35.6%	14.1	-5.8	-15.2
O=[N+]([O-])c1cc2c3ccccc3c([N+](=O)[O-])cc2c2ccccc12	-10.2%	-14.8	-8.6%	-15.2	-10.5	10.7
Nc1ccccc1OCOCOc1ccccc1N	-11.7%	-17.8	-7%	-11.4	-6.3	-10.3
C=CCOC(=O)C1CC(C)=CC(C)C1C (configuration not stated)	23.5%	3.6	-13.7%	-46.4	-12.1	5.2
